An excerpt weighted towards active compounds, which were near 1% of everything screened.
gsp ag: agonists of gsp mutant (McCune-Albright syndrome). gsp mutant cells, cAMP HTRF, 30 min. Potency, µM (series often up to 76.9 µM), without a hit: at the top dose activation (cAMP increase), actives largely listed as activators. 340,000 compounds, 0.13% hits; active = well fitted activation curve with a large enough effect; inconclusive = small, poorly fitted or top-dose-only effect, or another doubt; inactive = no such curve, though single readings can be large or run the other way; cell line not stated here;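 note: phosphodiesterase inhibitor Ro 20-1724 added with compounds to block cAMP breakdown; potency is the fitted concentration of half-maximal effect; nearly all actives have a fitted effect of over 60% in size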
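Cells stably selected in G418 were plated at 2000/well, grown 16-24 hr, then given compounds in DMSO with the PDE inhibitor […] (300 uM solution added) for 30 min at 37C; cAMP was read by HTRF.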
RXFP1 ag: activates the human relaxin receptor RXFP1. HEK293T-RXFP1 cAMP TR-FRET, 30 min; response scale: percent of porcine relaxin response, buffer zero. 370,000 compounds, 0.3% hits. AID 2676. Potency, µM (top dose mostly 57.5 µM), for inactives: at the highest dose activation, hits mostly activators. Q9HBX9; note: potency is the fitted concentration of half-maximal effect; % is set by controls: 0 for no effect and ±100 for the full control effect; nearly all actives have a fitted effect of over 60% in size
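HEK293 cells stably expressing RXFP1, treated 30 min at 37C with compounds plus PDE4 inhibitor Ro 20174; cAMP measured by HTRF TR-FRET. Normalized to buffer and 29 nM porcine relaxin; EC50 by Hill fit.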
RXFP1 antagonist: RXFP1 (human) relaxin receptor antagonism | Q9HBX9 | HEK293-RXFP1, relaxin-stimulated cAMP HTRF, 30 min; stronger effect = lower value | activity change, negative = inhibition, % at 57.5 µM | 350,000 compounds, 0.59% hits;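 active = activity change of -60% or lower, but not beyond a set lower limit; inconclusive = change between -60% and -40%, or beyond the set limit; inactive = change above -40%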; note: % is set by controls: 0 for no effect and ±100 for the full control effect
PTHR1 agonist: activates the human parathyroid hormone receptor PTHR1; AID 743266; HEK293 GP2 PTHR1 cells, GloSensor cAMP luminescence, 1 h; Q03431; 410,000 compounds, 0.075% hits; Potency, µM (top dose mostly 115 µM), for inactives: at the top dose activation, hits mostly activators; note: potency is the fitted concentration of half-maximal effect; nearly all actives have a fitted effect of over 55% in size
Target sequence (Q03431 whole entry, looked up): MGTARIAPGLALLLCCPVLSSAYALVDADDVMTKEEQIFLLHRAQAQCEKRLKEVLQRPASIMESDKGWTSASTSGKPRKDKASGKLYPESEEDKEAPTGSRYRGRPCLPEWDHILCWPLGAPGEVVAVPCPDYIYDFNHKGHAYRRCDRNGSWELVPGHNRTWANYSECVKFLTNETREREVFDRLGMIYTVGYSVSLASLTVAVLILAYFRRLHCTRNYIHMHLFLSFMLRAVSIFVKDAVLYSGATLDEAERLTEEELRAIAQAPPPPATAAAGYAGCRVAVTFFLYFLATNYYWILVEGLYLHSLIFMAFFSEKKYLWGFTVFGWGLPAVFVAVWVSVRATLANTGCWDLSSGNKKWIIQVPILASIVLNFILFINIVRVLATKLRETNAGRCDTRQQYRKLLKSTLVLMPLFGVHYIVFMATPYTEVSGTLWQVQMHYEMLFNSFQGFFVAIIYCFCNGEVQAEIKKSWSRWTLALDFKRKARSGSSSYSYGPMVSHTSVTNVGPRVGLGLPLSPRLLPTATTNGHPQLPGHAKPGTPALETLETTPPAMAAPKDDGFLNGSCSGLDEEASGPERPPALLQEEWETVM
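HEK-293-derived GP2 cells expressing PTHR1 and a GloSensor cAMP reporter, 3,000/well, plated overnight, given luciferin plus IBMX (each 0.5 mM as added) for 1 h at 37 °C, then compound for 1 h at 37 °C. Luminescence was read after 15 min at room temperature.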
gsp antag: antagonists of gsp mutant (McCune-Albright syndrome); gsp-mutant cells, cAMP HTRF, 30 min; Potency, µM (series often up to 76.9 µM), for the others: at the top dose activity change, negative = inhibition, actives largely listed as inhibitors; 340,000 compounds, 0.4% hits; AID 624288; calls by dose curve; cell line not stated here;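 note: intracellular cAMP measured with PDE inhibitor Ro 20-1724 present during compound exposure; potency is the fitted concentration of half-maximal effect; % is set by controls: 0 for no effect and ±100 for the full control effect; nearly all actives have a fitted effect of over 65% in size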
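HTRF cAMP measurement after 30 min RT detection following 30 min, 37C compound treatment alongside […] (added as 300 uM solution) in G418-selected cells seeded at 2000/well and grown 16–24 h.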
* marks the source's active call; other numbers are inactive results; i = inactive; ? = inconclusive; . = no result given; [ ] = another dose, or the depositor's remark. Unless noted, calls come from the whole dose curve; as a rule, active = well fitted curve in the direction sought with a large enough effect; inconclusive = small, poorly fitted or top-dose-only effect, or another doubt; inactive = no such curve, though single readings can be large; an effect the other way counts as inactive or inconclusive.

SMILES	gsp ag	RXFP1 ag	RXFP1 antagonist	PTHR1 agonist	gsp antag
CCN(CC)C(=O)Nc1ccc(OCC(O)CNC(C)(C)C)c(C(C)=O)c1 (centres undefined)	.	.	-11	.	.
Cc1ccc(NC(=O)c2ccc(CNS(=O)(=O)c3ccc4c(c3)C(C)(C)C(=O)N4C)cc2)cc1F	.	1%	-22	i	.
COc1ccccc1NS(=O)(=O)c1cccc(NC(=O)NCCCl)c1	?	-1%	14	7%	-5%
O=C(c1cc(-c2ccncc2)nc2ccc(Br)cc12)N1CCN(Cc2ccc3c(c2)OCO3)CC1	19%[15.4 µM]	0%	-13	-20%	28µM*
Nc1ccc(-c2nc3cc(N)ccc3o2)cc1	?	?	19	-16%	15%
O=C(CN1C(=O)COc2ccc(S(=O)(=O)N3CCCCCC3)cc21)N1CCN(c2ccc(Cl)cc2)CC1	.	3%	.	-58%	.
O=C(Cn1cc(SCc2ccc(F)cc2)c2ccccc21)N1CCCCC1	.	1%	-24	i	.
CN(C)S(=O)(=O)c1ccc(-c2csc(N/N=C/c3ccc(O)cc3)n2)cc1	7%[15.4 µM]	-1%	?	-34%	32µM*
CN(C)CCCN1c2ccccc2Sc2ccc3ccccc3c21	35%	.	-63*	23%	-7%
COC(=O)c1cc(S(N)(=O)=O)ccc1OC	.	.	-12	.	.
COc1cccc(C(=O)Nc2ccc3nc(SCC(=O)N4CCOCC4)sc3c2)c1	.	-1%	-96*	-12%	.
O=C(CSc1nc2c([nH]c3ccccc32)c(=O)n1-c1ccccc1F)Nc1cccc(Cl)c1	.	-1%	-31	-4%	.
O=C(COC(=O)/C=C/c1ccc([N+](=O)[O-])cc1)Nc1ccc2[nH]c(=O)[nH]c2c1	0%	0%	-69*	i	2%
C/C(=N\n1cnnc1)c1ccccc1	-27%	5%	3	i	11%
O=C(OCN1C(=O)c2ccccc2C1=O)c1cc(S(=O)(=O)N2CCOCC2)ccc1F	3.2µM*	?	9	i	-1%
CCc1c(-c2ccccc2)nc2sc3c(c2c1N)CCCC3	6%[15.4 µM]	0%	-32	-3%	35µM*
COc1ccc(NC(=O)Cn2c(=O)n(-c3ccc(OC)cc3)c(=O)c3sc4ccccc4c32)cc1	.	29%	.	-20%	.
CN(C)c1ccc(-c2nc3cc(N)ccc3o2)cc1	20µM*	28µM*	19	-37%	12%
CCN(CC)S(=O)(=O)c1ccc(C(=O)NCc2n[nH]c(=S)n2-c2ccc(Cl)c(Cl)c2)cc1	11%[15.4 µM]	1%	-64*	i	-13%
CC(C(=O)NCC1CCCCC1)N(C)Cc1ccc(Br)cc1 (centres undefined)	3%[15.4 µM]	-2%	-12	-4%	1%
Cc1ccc(C)c(N2CCN(C(=O)CCS(=O)(=O)c3cc(Br)cc4c3N(C(=O)C3CC3)CC4)CC2)c1	.	-1%	-16	-9%	.
CCOC(=O)COc1ccc(/C=C/[N+](=O)[O-])c(OCC(=O)OCC)c1	10%	3%	-69*	-35%[57.5 µM]	17%
CCN(CC(=O)Nc1ccccc1OC)C(=O)/C=C/c1cccs1	9%[15.4 µM]	1%	-69*	i	-5%
COc1ccc(S(=O)(=O)N2c3ccc(Cl)cc3[C@@](O)(c3ccccc3Cl)[C@H]2C(=O)N2CCC[C@@H]2C(N)=O)cc1OC	.	.	-16	.	.
CN(C)c1ccc(NC(=O)C2C3C=CC(C3)C2C(=O)O)cc1 (centres undefined)	-110%	-15%	-119*	i	28µM*
C=CCn1c(SCC(N)=O)nnc1-c1cccc(Br)c1	-30%	1%	0	i	-1%
O=C(NCc1cccc(F)c1)c1ccc2nc(N3CCCCC3)sc2c1	.	2%	?	i	.
CCOC(=O)c1sc2nc(C)[nH]c(=S)c2c1C	13µM*	28µM*	34	-8%	3%
CCCCN1C(=O)C(O)(c2c(C)[nH]c3ccccc23)c2cc(Br)ccc21 (centres undefined)	.	0%	-103*	-25%	.
O=C(c1ccc(-c2ccc([N+](=O)[O-])cc2)o1)N1CCCCCCC1	-1%	1%	-71*	-23%	-5%

Screens deposited in PubChem by National Center for Advancing Translational Sciences (NCATS).
